From PubChem BioAssay (NCI)
Where “and” joins values, the source holds several entries; their conditions need not be identical. Equal values may be shown once. About 83,000 compounds went through this panel and 20% of them were active in at least one assay; those are over-represented in the sample as a whole.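 In brief: 96-well plates, 48 h treatment, single concentration, percent growth endpoint.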 Calls of active or inactive are those of the source. The calls were made as follows: active = growth percent below 10; inactive = the rest.

Key:
Test in all cases: NCI-60 one-dose screen, 48 h (100 = growth as untreated, 0 = no growth, -100 = all killed)
[1] = test system: HCT-15 colon; conditions: 10 µM
[2] = test system: HT29 colon; conditions: 10 µM
[3] = test system: SNB-75 CNS; conditions: 10 µM
[4] = test system: SNB-19 CNS; conditions: 10 µM
[5] = test system: U251 CNS; conditions: 10 µM
[6] = test system: PC-3 prostate; conditions: 10 µM
[7] = test system: SK-MEL-5 melanoma; conditions: 10 µM
[8] = test system: UACC-62 melanoma; conditions: 10 µM unless noted
[9] = test system: LOX IMVI melanoma; conditions: 10 µM
[10] = test system: SK-MEL-28 melanoma; conditions: 10 µM
[11] = test system: SK-MEL-2 melanoma; conditions: 10 µM
[12] = test system: EKVX NSCLC; conditions: 10 µM
[13] = test system: UO-31 renal; conditions: 10 µM
[14] = test system: TK-10 renal; conditions: 10 µM unless noted
[15] = test system: ACHN renal; conditions: 10 µM
[16] = test system: A498 renal; conditions: 10 µM
[17] = test system: HL-60(TB) leukemia; conditions: 10 µM
[18] = test system: CCRF-CEM leukemia; conditions: 10 µM
[19] = test system: SN12C renal; conditions: 10 µM
[20] = test system: CAKI-1 renal; conditions: 10 µM

Measured: growth

COS(=O)(=O)c1ccccc1
inactive: [1] 108% | [2] 110% | [3] 95.2% | [4] 110% | [5] 96.4% | [6] 102% | [7] 108% | [8] 102% | [9] 102% | [10] 113% | [11] 101% | [12] 112% | [13] 89.5% | [14] 104% | [15] 101% | [16] 112% | [17] 106% | [18] 99.7%

CS(=N)(=O)CCC(N)C(=O)O (stereo not given)
inactive: [1] 99.9% | [2] 113% | [3] 91% | [4] 102% | [5] 104% | [6] 89.8% | [7] 110% | [8] 113% | [9] 103% | [10] 128% | [11] 107% | [12] 109% | [13] 95.1% | [14] 94.1% | [15] 103% | [17] 127%

C#CC1(O)CCC(C(C)(C)C)CC1 (stereo not given)
inactive: [1] 91.6% | [2] 104% | [3] 113% | [4] 103% | [5] 106% | [6] 97.1% | [7] 105% | [8] 104% | [9] 110% | [10] 120% | [11] 112% | [12] 118% | [13] 108% | [14] 106% | [15] 104% | [17] 140% | [18] 96.6%

ClCc1ccc2ccccc2n1
inactive: [1] 103% | [2] 94.1% | [3] 81.8% | [4] 103% | [5] 103% | [6] 92.1% | [7] 91% | [8] 74.9% | [9] 80.5% | [10] 110% | [11] 99.4% | [12] 93.2% | [19] 86% | [13] 89.8% | [14] 113% | [15] 96.8% | [20] 58.5% | [16] 98.1% | [17] 66.3% | [18] 103%

Cc1ccc(C(=O)C2C(c3ccccc3)N2C2CCCCC2)cc1 (stereo not given)
inactive: [1] 99.3% and 89.8% | [2] 111% and 84.9% | [3] 97.5% and 88.8% | [4] 105% and 94% | [5] 106% and 93.1% | [6] 98% and 83% | [7] 88.1% and 99% | [8] 102% and 91.2% | [9] 99.9% and 98.1% | [10] 105% and 102% | [11] 101% and 98.3% | [13] 92.8% and 73.4% | [14] 137% and 108% | [15] 113% and 97.9% | [20] 107% and 94.3% | [17] 98.3% and 94.8% | [18] 94.2% and 96%

CC(C)(C)OOC(=O)/C=C\C(=O)OOC(C)(C)C
inactive: [1] 106% | [2] 105% | [3] 98.5% | [4] 91.9% | [5] 99.2% | [6] 95.4% | [7] 106% | [8] 94.7% | [9] 107% | [10] 109% | [11] 103% | [12] 123% | [19] 97.3% | [13] 103% | [14] 101% | [15] 108% | [17] 74.6% | [18] 96.4%

Oc1ccccc1-c1ccccc1
inactive: [1] 104% and 94.6% | [2] 97% and 98.8% | [3] 97.4% and 79.2% | [4] 101% and 93.4% | [5] 99% and 98.1% | [6] 94.4% and 98.6% | [7] 102% and 97.7% | [8] 98.5% and 96% | [9] 92.3% and 108% | [10] 112% and 102% | [11] 98.1% and 98.2% | [12] 116% | [19] 104% and 92.6% | [13] 91.1% | [14] 97.4% and 105% | [15] 95.2% and 104% | [16] 85.5% and 108% | [17] 96.2% and 103% | [18] 103% and 94.8%
